DT40 TDP1 CPT – growth inhibition of DT40 Tdp1-/-;hTDP1 cells with camptothecin (screen for TDP1 inhibitors) | chicken DT40 Tdp1-/-;hTDP1 cells + 20 nM CPT, ATP luminescence, 48 h | actives 12% (n = 420,000) | Potency, µM (doses to about 46.2 µM), most hits filed as inhibitors | AID 686979; also: nearly all actives have a fitted effect of over 55% in size
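Chicken DT40 Tdp1-/- cells complemented with human TDP1, 400 cells/well, exposed to compounds plus 20 nM camptothecin for at least 48 h at 37 C; viability read as ATP content by CellTiter-Glo luminescence.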
12-LOX inh – blocks human arachidonate 12S-lipoxygenase | actives 1.1% (n = 580,000) | AID 1671190 | purified 12hLO, xylenol orange hydroperoxide absorbance | P18054 | Potency, µM (doses to about 108 µM), actives largely listed as inhibitors
Target sequence (P18054 whole entry, looked up): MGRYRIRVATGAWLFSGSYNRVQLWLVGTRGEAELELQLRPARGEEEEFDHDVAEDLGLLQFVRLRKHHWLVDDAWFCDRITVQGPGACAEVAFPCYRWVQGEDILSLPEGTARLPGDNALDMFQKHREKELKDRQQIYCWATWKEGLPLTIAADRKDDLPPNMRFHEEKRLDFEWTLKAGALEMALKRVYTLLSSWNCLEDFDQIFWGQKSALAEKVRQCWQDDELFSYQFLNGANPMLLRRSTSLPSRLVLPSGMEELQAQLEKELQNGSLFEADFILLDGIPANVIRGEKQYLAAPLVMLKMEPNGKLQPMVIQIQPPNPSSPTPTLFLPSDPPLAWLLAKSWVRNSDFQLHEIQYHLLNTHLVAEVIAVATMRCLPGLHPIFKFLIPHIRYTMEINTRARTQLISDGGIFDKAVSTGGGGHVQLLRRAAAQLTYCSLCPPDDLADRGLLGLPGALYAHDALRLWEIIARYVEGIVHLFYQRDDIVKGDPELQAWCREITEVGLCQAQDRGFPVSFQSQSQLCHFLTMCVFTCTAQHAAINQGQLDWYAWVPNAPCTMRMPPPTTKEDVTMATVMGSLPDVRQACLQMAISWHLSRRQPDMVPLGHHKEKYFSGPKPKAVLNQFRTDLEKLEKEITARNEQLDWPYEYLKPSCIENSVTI
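Purified human 12hLO (150 nM final) in 25 mM Hepes, 0.01% Triton X-100, pH 7.0 was preincubated 15 min at room temperature with compound. Then 40 uM arachidonic acid was added, 30 min. Hydroperoxide was read by Fe-XO absorbance ratio 573/405 nm.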
HT1080 IDH1KD tx – HT-1080 IDH1 knockdown cell toxicity (counter line). actives 2% (n = 360,000). Potency, µM (top dose mostly 46.1 µM), usual class: cytotoxic. HT-1080 IDH1 knockdown viability, ATP luminescence, 48 h
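Using the IDH1-knockdown HT-1080 line run in the same batch and compound series as the NT line, viability after 48 h at 37 °C was determined by CellTiter-Glo luminescence and expressed as % activity.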
IL-1B inflam inh – inflammasome signaling inhibition, IL-1 beta readout; THP-1 LPS/ATP IL-1B secretion, AlphaLISA, 16 h; active compounds read low; activity change, % at 57.5 µM; actives 4.7% (n = 360,000); AID 743279; in the data active = activity change below about -50%; inconclusive = mostly about -30% to -49%
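THP-1 cells pretreated 1 hr with compounds (up to 57.5 uM final), then stimulated with LPS (250 ng/mL final) plus ATP (1.25 mM final); secreted IL-1B measured by AlphaLISA after 16 hr, decreased signal indicating inhibition.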
DT40 TDP1 no CPT – qHTS for Inhibitors of human tyrosyl-DNA phosphodiesterase 1 (TDP1): qHTS in cells in absence of CPT. DT40 Tdp1-/- hTDP1 cells, no CPT, ATP luminescence, 48 h. Potency, µM (highest dose often 46.2 µM), actives largely listed as inhibitors. actives 15% (n = 420,000). AID 686978, 2013; also: nearly all actives have a fitted effect of over 55% in size
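Chicken DT40 Tdp1-/- cells complemented with human TDP1, screened without camptothecin (DMSO vehicle only), 400 cells/well. Compounds pin-transferred, cells incubated at 37 °C for at least 48 hr. Growth read as ATP-dependent luminescence (CellTiter-Glo, 30 min at RT).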
HT1080NT lethal – kills 2HG-producing HT-1080-NT fibrosarcoma cells; actives 1.6% (n = 360,000); HT-1080-NT fibrosarcoma viability, CellTiter-Glo ATP luminescence, 48 h; Potency, µM (highest dose often 46.1 µM), actives largely listed as cytotoxic;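 also: NT is the 2HG producing partner of a matched IDH1 knockdown line; nearly all actives have a fitted effect of over 55% in size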
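HT-1080-NT; 750 cells/well; 5% FBS RPMI; 48 h compound, 37 degrees C; CellTiter-Glo luminescence; curve fitting and curve-class assignment.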
A number is an active result; 0 = inactive; ? = inconclusive; - = not tested or not shown; [ ] = another dose, or the depositor's remark. The sample as a whole holds a higher share of hits than the screen did. Unless noted, calls follow the shape of the dose curve; as a rule, active = well fitted curve in the direction sought with a large enough effect; inconclusive = small, poorly fitted or top-dose-only effect, or another doubt; inactive = no such curve, though single readings can be large; an effect the other way counts as inactive or inconclusive.

SMILES	DT40 TDP1 CPT	12-LOX inh	HT1080 IDH1KD tx	IL-1B inflam inh	DT40 TDP1 no CPT	HT1080NT lethal
CC(=O)c1ccc(OC(=O)N(C)c2ccccc2)cc1	0	0	0	0	0	0
CCCNC1CCc2ccccc2C1 (stereo not drawn)	-	0	-	-	-	-
COC(=O)C1=C(c2c(C)noc2C)C[C@@H]2CC[C@H]1N2C(=O)NCc1ccc(C(F)(F)F)cc1	?	0	0	0	?	0
N#CC(C#N)=Cc1ccc(N2CCCC2)cc1	0	?	0	0	?	0
Cc1ccc(Cl)cc1Nc1nn2c(=O)c3ccc(C(=O)NCc4cccs4)cc3nc2s1	15µM	?	-	-	16µM	-
O=C(O)c1cccc2c1NC(c1cccc([N+](=O)[O-])c1)C1CC(Sc3ccccc3[N+](=O)[O-])C(Cl)C21 (stereo not drawn)	?	8.91µM	?	0	?	0
O=C1NC2(Cc3ccccc31)CN(C1COC1)C2	-	0[12.5 µM]	-	-	-	-
CCN(CC)C(=O)c1ccc2c(c1)C1C(Cl)C(Sc3ccccc3[N+](=O)[O-])CC1C(C(=O)O)N2 (stereo not drawn)	?	-	0	?	20.6µM	0
CCCCCCn1c(=O)c(C(=O)Nc2c(C)n(C)n(-c3ccccc3)c2=O)c(O)c2ccccc21	5.2µM	0	0	0	6.5µM	?
CCn1cc2nc(SCc3cc(C)ccc3C)n(Cc3ccc(OC)cc3)c(=O)c2n1	10µM	0	-	-	7.3µM	-
CC(C)N(C)CC1CCN(C(=O)c2cn(Cc3ccccc3)c3ccccc23)CC1	-	0	-	-	-	-
CC(C)(C)c1ccc(C(=O)Nc2ccc3nc(SCC(=O)N4CCCC4)sc3c2)cc1	8.2µM	0	-	-	4.1µM	-
Cn1cc(CN2CCN(C(=O)COc3ccccc3)CC2)ccc1=O	-	0	-	-	-	-
CCN(C1CCOCC1)C1CNC1	-	0	-	-	-	-
Cc1nn(-c2ncnc3nc[nH]c23)c2c1C(c1c(Cl)cccc1Cl)SCC(=O)N2 (stereo not drawn)	-	0	-	-	-	-
Cc1ccc(S(=O)(=O)NC[C@H]2C[C@@H]3CCN2C[C@@H]3CN(C)CCc2ccccn2)cc1	-	0	-	-	-	-
Cc1ccccc1C(Cn1ccnc1-c1cnc[nH]1)N(C)C (stereo not drawn)	-	0	-	-	-	-
CCOC(=O)c1ccc(-[n+]2c(-c3ccccc3)cc(-c3ccccc3)cc2-c2ccccc2)cc1	1µM	-	23µM	-99	0.73µM	18µM
c1ccc(CCN2CCC(N3CCN(c4ccccc4)CC3)CC2)cc1	0	0	0	0	0	0
Cc1ccc2c(n1)N(C)[C@H](CO)CCN(CCC(C)C)C2	-	0	-	-	-	-
COC(=O)C1=C(c2cccc(C#N)c2)C[C@@H]2CC[C@H]1N2C(=O)NCc1cc(C)oc1C(F)(F)F	?	0	0	0	?	0
CN1CC(C(=O)c2ccc(Cl)cc2)C(c2ccc(N(C)C)cc2)C1 (stereo not drawn)	21µM	0	0	?	?	0
CCCCN(Cc1ccccc1)C1CCN(CCc2ccccc2)CC1	?	?	?	-65	?	?
CCCCCn1c(=O)c(C(=O)Nc2cccc(C)c2)c(O)c2ccccc21	0	0	0	0	4.6µM	0
CN(C)CC(=O)Nc1ccc2n(c1=O)C[C@H]1C[C@@H]2CN(C(=O)c2cccnc2)C1	-	0	-	-	-	-
SMILES	DT40 TDP1 CPT	12-LOX inh	HT1080 IDH1KD tx	IL-1B inflam inh	DT40 TDP1 no CPT	HT1080NT lethal
Cc1cccnc1-n1c(-c2ccccc2)nc2ccccc2c1=O	13µM	0	0	0	13µM	0
CC(=O)Nc1ccc(-c2ccc(=O)n3c2[C@@H]2C[C@@H](CN(C(=O)c4cccs4)C2)C3)cc1	-	0	-	-	-	-
CCCC[N+]1(C)[C@H]2CC(OC(=O)[C@H](CO)c3ccccc3)C[C@H]1[C@H]1O[C@H]12 (stereo partly drawn)	-	0	-	-	-	-
CCOP1(=S)Oc2cc3c(cc2C(C(=O)OC)(C(F)(F)F)O1)OCO3 (stereo not drawn)	13µM	?	0	0	?	0
CC(=O)OCC1=C(C(=O)O)N2C(=O)[C@@H](N)[C@H]2SC1	0	0	-	-	0	-
COc1ccccc1CNC(=O)[C@H]1CN2CCC1C[C@@H]2Cn1cc(C(C)(C)O)nn1 (stereo partly drawn)	-	0	-	-	-	-
CN1CCC(N[C@@H]2C[C@H](CO)[C@@H](O)[C@H]2O)CC1	-	0	-	-	-	-
CC(O)(c1ccncc1)c1nc(-c2cccc(C(F)(F)F)c2)cs1 (stereo not drawn)	23.1µM	0	0	0	20.6µM	0
CCCS(=O)(=O)NC[C@H]1C[C@@H]2CCN1C[C@@H]2c1cc(-c2ccccc2)nn1C	-	0	-	-	-	-
O=C1C(Cl)=C(Cl)C(=O)C(Cl)=C1Cl	4.6µM	-	-	-	2.9µM	-
COc1ccc(C(C)=O)cc1CN1CC=C(c2ccccc2)CC1	?	-	0	0	?	0
O=c1c2ccccc2nc(-c2ccccc2)n1-c1ccc(O)cc1	?	0	0	0	?	0
COP(=S)(OC)Oc1cc(Cl)c(Cl)cc1Cl	0	-	-	-	0	-
Cn1ncnc2c(=O)n(C)c(=O)nc1-2	0.206µM	?	1.03µM	-108.4	0.291µM	0.517µM
Cc1cc(C=C2C(=O)NC(=S)NC2=O)c(C)n1-c1ccc2c(c1)OCO2	?	?	?	-101	?	0
CC(=O)OC1CC2(O)C3CCC4CC(O)CCC4(C)C3CCC2(C)C1C1=CC(=O)OC1 (stereo not drawn)	?	0	0.52µM	-80	8.2µM	1.3µM
COc1cccc(N2CCN(c3c4c(nc5nncn35)CCC4)CC2)c1	23µM	0	-	-	8.2µM	-
CCN(CC)C(=O)c1ccc(NC(=O)Cn2nc(C)c3ccccc3c2=O)cc1	0	0	0	0	0	0
CCOc1ccc(C(=O)OC2CC3CCC(C2)N3C)cc1 (stereo not drawn)	0	0	0	0	?	0
CC(C)Cn1cc(C(=O)NCC2CCCN2C)c2ccccc21 (stereo not drawn)	-	0	-	-	-	-
O=C1/C(=C/c2ccccc2)C[C@@]2(O)[C@H]3Cc4ccc(O)c5c4[C@@]2(CCN3CC2CC2)C1O5 (stereo partly drawn)	3.3µM	-	3.7µM	-108	2.6µM	1.6µM
O=C(/C=C/c1ccccc1)C1C(=O)c2ccccc2C1=O	3.7µM	0	0	0	4.6µM	0
CCc1ccc(N2C(=O)NC(=O)/C(=C\C=C\c3ccco3)C2=O)cc1	3.7µM	0	0	-96	3.3µM	0

From PubChem
